From PubChem BioAssay come the findings set out here.

Calls of active or inactive are those of the source.

For assay [1], the system named is Human papillomavirus type 1a protein E7 (residues 44-93). Put plainly: HPV1a E7 fragment binders on microarrays, primary screen, biochemical, small-molecule microarray, residues 44-93, 635 nm fluorescence (AID 1108).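 Further: E7 fragment applied at 1 µg/mL in TBST for 1 h at 4 C; score combines spot fluorescence with its signal to noise ratio.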 Conditions: small-molecule microarray binding, fluorescence 635 nm; higher = more signal.
A short description of assay [2]: modulators of HCV replicon luciferase signal, primary screen, HCV replication inhibitor project, Huh7 cells, luciferase reporter (AID 1109).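 Further: huh7 hepatoma cells harbouring a luciferase neomycin HCV replicon reporter; luciferase luminescence as measure of HCV replicon replication; test concentration not given here.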 Conditions: 48 h, higher = more signal. In general terms: A replicon is a self-replicating genome or part of one, used to study replication in cells.
Assay [3] concerns the target Left-right determination factor 2 (Homo sapiens) (UniProt O00292). Put plainly: LEFTY2 binders on small-molecule microarrays, primary screen, biochemical, small-molecule microarray, 635 nm fluorescence scan (AID 1110). The settings on record: LEFTY2 binding, higher = more signal.
Assay [4] has as its target Calmodulin-1 (Homo sapiens) (UniProt P0DP23). Description: CALM1 binders on microarrays, EGTA buffer, profiling panel, biochemical, small-molecule microarray, Cy5-labelled CALM1 (AID 1111).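 Further: labelled calmodulin applied in Tris saline Tween buffer holding calcium plus EGTA and DTT.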 Conditions: Cy5-CALM1 binding fluorescence, higher = more signal.
The target is the same in assay [5]. Description: calcium-bound CALM1 binders on microarrays, profiling panel, artefact control for SMM control-protein annotation, biochemical, small-molecule microarray, Cy5-labelled CALM1, plus calcium (AID 1112).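 Further: score merges spot fluorescence with signal to noise from triplicate slides.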 Conditions: Cy5-CALM1 binding fluorescence, higher = more signal.
The nature of assay [6]: small-molecule microarray binders of probe aWnt5a, primary screen, biochemical, biotinylated probe, 635/667 nm fluorescence (AID 1113).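 Further: score merges 667 nm fluorescence intensity with signal-to-noise per printed feature.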 The settings on record: higher = more signal.
Assay [7] in a line: small-molecule microarray binders of probe aShh, primary screen, biochemical, biotinylated probe, 635/667 nm fluorescence (AID 1114).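 Further: probe is biotin-labelled aShh protein from a stem cell growth factor screen; measures binding of labelled protein to compounds printed on the slide; score merges feature fluorescence at 667 nm with signal-to-noise.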 Conditions: higher = more signal.
Assay [8] is described as follows: small-molecule microarray binders of probe aNog, primary screen, biochemical, biotinylated probe, 635/667 nm fluorescence (AID 1115).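 Further: probe is biotinylated aNog protein used at 0.15 µg/mL for 1 h at 4 C; z-score combines 667 nm fluorescence of each spot with its signal to noise.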 The settings on record: higher = more signal.
Assay [9] has as its target Torsin-1A-interacting protein 1 (Homo sapiens) (UniProt Q5JTV8). Put plainly: LAP1 binders from COS7 cell lysate, primary screen, small-molecule microarray, 635/667 nm fluorescence (AID 1116). The settings on record: COS7-hLAP1 lysate binding, 635 nm fluorescence, higher = more signal.
The target in assay [10] is Alpha-bungarotoxin (Bungarus multicinctus) (UniProt P60615). Put plainly: alpha-bungarotoxin binders on microarray, profiling panel, artefact control for SMM control protein annotation, biochemical, small-molecule microarray, Alexa647 label, 635/667 nm fluorescence (AID 1117). The settings on record: alpha-BTX-A647 binding fluorescence, higher = more signal.
The next assay deals with Albumin (Bos taurus) (UniProt P02769). Description: bovine serum albumin binders on microarray, profiling panel, artefact control for SMM control protein annotation, biochemical, small-molecule microarray, Alexa647 label, 635/667 nm fluorescence (AID 1118).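 Further: score merges 667 nm emission intensity and signal-to-noise per printed compound spot.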 Conditions: BSA-A647 binding, fluorescence 635 nm, higher = more signal.
Assay [11] is described as follows: small-molecule microarray binders of probe aXIP, primary screen, biochemical, NeuroSMM set, 635/667 nm fluorescence (AID 1119).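 Further: probe is the protein aXip251-270 applied at 1 µg/mL to compound-printed slides; binding of probe to printed compounds measured as 667 nm fluorescence plus signal to noise.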 Conditions: higher = more signal, called active from +8 up or from −8 down.
Assay [12] can be described thus: small-molecule binders of probe aNOTCH3, primary screen, biochemical, small-molecule microarray, 635/667 nm fluorescence (AID 1120).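 Further: probe is a biotin-tagged antibody raised against NOTCH3 rather than NOTCH3 protein; score merges spot fluorescence near 667 nm with spot signal to noise.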 The settings on record: higher = more signal.
Assay [13] in a line: small-molecule binders of probe aNOTCH2, primary screen, biochemical, small-molecule microarray, 635/667 nm fluorescence (AID 1121).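 Further: score merges feature fluorescence read at 667 nm with its signal to noise.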 The settings on record: higher = more signal.
Assay [14] has as its target Carbonic anhydrase 2 (Homo sapiens) (UniProt P00918). Put plainly: CAII small-molecule binders, profiling panel, biochemical, small-molecule microarray, Alexa647-labelled CAII (AID 1122). The settings on record: CAII-A647 binding fluorescence, higher = more signal.
The nature of assay [15]: COS7 lysate on small-molecule microarray, probe aHis, 635 nm (AID 1123).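 Further: z-score combines 667nm fluorescence intensity with signal-to-noise per printed compound spot.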 Conditions: COS7 cell lysate, fluorescence, higher = more signal.
Assay [16] in a line: compound binding in COS7 lysate, probe aLAP1, primary screen, cell lysate, small-molecule microarray (AID 1124).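 Further: lysate comes from COS7 cells expressing LAP1 and is applied at 0.3 µg/mL; score merges spot fluorescence near 667 nm with signal-to-noise over triplicate slides.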 Conditions: probe aLAP1, fluorescence, higher = more signal.
In the next assay the test system is Sam68 (KHDRBS1). Description: Sam68 small-molecule binders, primary screen, biochemical, small-molecule microarray, 635 nm fluorescence (AID 1125).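 Further: score merges 667 nm channel intensity with signal to noise over triplicate slides.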 Conditions: small-molecule microarray binding, higher = more signal.
For assay [17], the system named is Chordin-like protein 2 (CHRDL2). Put plainly: CHRDL2 small-molecule binders, primary screen, biochemical, small-molecule microarray, 635 nm fluorescence (AID 1126).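 Further: printed compound slides probed with Chrdl2 protein at 4 µg/mL for 1 h at 4 C; score merges 667 nm emission intensity with signal to noise over three replicate slides.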 The settings on record: small-molecule microarray binding, fluorescence 635 nm; higher = more signal.
For assay [18], the target named is Concanavalin-A (Canavalia ensiformis) (UniProt P02866). Put plainly: ConA small-molecule binders, primary screen, artefact control for SMM control protein annotation, biochemical, small-molecule microarray, Alexa647 label, 635 nm (AID 1127).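 Further: z combines 667 nm emission intensity with signal-to-noise across three replicate slides.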 Conditions: ConA-A647 binding fluorescence, higher = more signal.
Concanavalin-A (Canavalia ensiformis), sequence (P02866 whole entry, looked up): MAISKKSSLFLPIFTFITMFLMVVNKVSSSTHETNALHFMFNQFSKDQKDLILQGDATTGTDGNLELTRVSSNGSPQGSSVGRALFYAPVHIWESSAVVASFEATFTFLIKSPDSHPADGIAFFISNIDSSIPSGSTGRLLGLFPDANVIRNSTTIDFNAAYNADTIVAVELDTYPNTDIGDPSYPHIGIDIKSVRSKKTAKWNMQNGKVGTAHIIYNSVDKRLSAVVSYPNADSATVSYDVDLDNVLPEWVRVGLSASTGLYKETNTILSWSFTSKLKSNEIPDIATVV

Left-right determination factor 2 (Homo sapiens), sequence (O00292 whole entry, looked up): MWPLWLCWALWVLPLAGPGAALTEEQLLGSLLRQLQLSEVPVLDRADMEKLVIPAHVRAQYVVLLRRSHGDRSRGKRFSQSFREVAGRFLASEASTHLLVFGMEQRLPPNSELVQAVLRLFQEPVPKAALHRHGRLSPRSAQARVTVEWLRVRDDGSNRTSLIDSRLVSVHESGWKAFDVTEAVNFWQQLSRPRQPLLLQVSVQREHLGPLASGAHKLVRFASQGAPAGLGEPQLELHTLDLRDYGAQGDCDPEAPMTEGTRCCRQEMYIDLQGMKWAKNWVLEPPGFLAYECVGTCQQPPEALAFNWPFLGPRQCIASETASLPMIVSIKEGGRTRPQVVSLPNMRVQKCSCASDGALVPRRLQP
Albumin (Bos taurus), sequence (P02769 whole entry, looked up): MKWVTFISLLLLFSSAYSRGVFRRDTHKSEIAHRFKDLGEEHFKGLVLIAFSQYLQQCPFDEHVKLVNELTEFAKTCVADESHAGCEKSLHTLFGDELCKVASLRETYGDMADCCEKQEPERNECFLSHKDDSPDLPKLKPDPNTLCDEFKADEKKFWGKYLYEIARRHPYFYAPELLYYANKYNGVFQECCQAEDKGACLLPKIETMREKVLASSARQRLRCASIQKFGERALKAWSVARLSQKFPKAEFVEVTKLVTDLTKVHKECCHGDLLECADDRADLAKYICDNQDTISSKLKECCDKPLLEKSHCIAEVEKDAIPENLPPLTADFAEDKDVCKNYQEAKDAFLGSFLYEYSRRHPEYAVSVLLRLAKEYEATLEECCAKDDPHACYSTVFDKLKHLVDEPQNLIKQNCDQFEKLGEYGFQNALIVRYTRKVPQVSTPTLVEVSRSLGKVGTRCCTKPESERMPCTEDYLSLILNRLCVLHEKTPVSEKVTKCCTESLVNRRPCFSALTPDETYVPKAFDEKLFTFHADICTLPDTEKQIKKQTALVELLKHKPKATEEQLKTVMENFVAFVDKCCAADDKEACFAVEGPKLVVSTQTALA
Torsin-1A-interacting protein 1 (Homo sapiens), sequence (Q5JTV8 whole entry, looked up): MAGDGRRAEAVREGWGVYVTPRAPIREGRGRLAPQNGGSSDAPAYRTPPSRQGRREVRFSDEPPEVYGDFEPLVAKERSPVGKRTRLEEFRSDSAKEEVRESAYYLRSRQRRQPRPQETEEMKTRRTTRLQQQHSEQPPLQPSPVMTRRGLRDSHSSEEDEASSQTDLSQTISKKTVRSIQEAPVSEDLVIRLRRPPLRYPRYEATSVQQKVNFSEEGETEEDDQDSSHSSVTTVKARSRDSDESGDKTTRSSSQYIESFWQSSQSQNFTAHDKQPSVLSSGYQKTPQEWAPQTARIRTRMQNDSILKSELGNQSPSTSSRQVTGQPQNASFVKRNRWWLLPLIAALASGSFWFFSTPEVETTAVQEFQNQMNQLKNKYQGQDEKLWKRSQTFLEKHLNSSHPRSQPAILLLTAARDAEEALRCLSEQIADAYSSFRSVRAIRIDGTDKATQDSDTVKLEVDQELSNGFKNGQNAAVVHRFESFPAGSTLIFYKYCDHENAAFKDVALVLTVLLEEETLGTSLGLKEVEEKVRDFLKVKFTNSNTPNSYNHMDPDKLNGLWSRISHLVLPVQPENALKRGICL
Alpha-bungarotoxin (Bungarus multicinctus), sequence (P60615 whole entry, looked up): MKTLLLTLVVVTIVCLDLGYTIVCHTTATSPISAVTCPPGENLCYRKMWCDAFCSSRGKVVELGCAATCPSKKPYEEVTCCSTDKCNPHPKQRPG

As for `CC(CO)N1C(=O)[C@@H]2[C@H]3C(=O)OCC=C[C@H]3OC23C=CCN(c2ccc(Cl)cc2)C(=O)[C@@H]13` (stereo not given in full), the composite z-score in [1] was -0.716; in assay [3], -2.63; in [4], -0.669; in assay [5], -0.934; in assay [6], -0.178; in assay [7], 1.71. Further, the composite z-score in assay [8] is -0.273; in assay [9], -1.67; in assay [10], -1.94; in the assay with Albumin (Bos taurus) it was -1.68; in [12], -0.454; in assay [13], -0.161. Also, the composite z-score in assay [14] is 0.935; in [15], -0.224; in [16], -0.191; in the assay on Sam68 (KHDRBS1), -0.598; in assay [17], -2.12; in assay [18], -2.16. The same molecule yielded a z-score in assay [2] of -0.205. The composite Z-score in [11] was -0.243 (inactive).

Turning to `COCC(=C=CC[C@@H](O)c1cccc(OCCO)c1)CCO`, the composite z-score was 0.328 in assay [1]; -0.313 in assay [3]; 0.32 in assay [4]; 0.281 in [5]; 0.129 in [6]; -0.372 in assay [7]. For the same molecule, the composite z-score in assay [8] is -0.0987; in assay [9], 0.69; in assay [10] it was 1.73; in the assay with Albumin (Bos taurus), 0.682; in assay [12] it was -0.0293; in assay [13] it was 0.011. The composite z-score in [14] is 0.708; in assay [15] it was 0.562; in [16], 1.41; in the assay with Sam68 (KHDRBS1), 0.381; in assay [17] it was -0.325; in assay [18] it was 0.856. In addition, the z-score in assay [2] was 0.22. Moreover, the composite Z-score in [11] is 0.0124 (inactive).

For `COC(=O)C1=CC(CCCO)=CC(c2ccc(CN3CCCC3)cc2)N(Cc2cc3c(cc2Br)OCO3)C=C1C(=O)OC` (stereo not given), the composite z-score was determined as 1.39 in [1]; 0.688 in [3]; 1.9 in assay [4]; 0.795 in [5]; 0.212 in assay [6]; 0.839 in [7]. Also, the composite z-score in [8] was -0.603; in assay [9], 1.48; in [10], 0.853; with Albumin (Bos taurus), 1.04; in assay [12] it was 0.477; in assay [13], 0.135. Also, the composite z-score is 0.705 in assay [14]; 1.76 in assay [15]; 0.672 in [16]; 1.3 in the assay on Sam68 (KHDRBS1); -0.384 in [17]; 0.701 in [18]. This molecule showed a z-score in [2] of -0.803. Moreover, in [11], the composite Z-score was 0.339 (inactive).

Consider `COC(=O)[C@@]1(Cc2ccc(OC)cc2)[C@H]2c3cc(C(=O)N4CCCC4)n(Cc4ccc(OC(F)(F)F)cc4)c3C[C@H]2CN1C(=O)c1ccccc1`, for which the composite z-score in [1] is -0.0023; in [3] it was -0.251; in [4], 1.72; in assay [5] it was 1.13; in assay [6] it was 0.402; in [7], 0.358. Further, the composite z-score in assay [8] is 1.65; in assay [9] it was -0.401; in assay [10], 1.25; with Albumin (Bos taurus), 0.943; in [12], 0.142; in assay [13] it was 0.194. Moreover, the composite z-score in assay [14] is -0.0687; in assay [15], -0.0543; in assay [16], -0.347; with Sam68 (KHDRBS1) it was -0.582; in assay [17] it was -0.818; in [18], 1.01. This molecule showed a z-score in [2] of -2.48. For the same molecule, the composite Z-score in assay [11] was 0.308 (inactive).

In the case of `[N-]=[N+]=Nc1ccccc1[C@@H]1OC(c2ccc(OCCCO)cc2)=N[C@]1(Cc1ccccc1)C(=O)NCc1ccccc1`, the composite z-score in assay [1] is 0.656; in assay [3] it was -0.0068; in [4], 2.46; in [5], 1.33; in assay [6], 0.166; in assay [7], 0.628. For the same molecule, the composite z-score in assay [8] stood at 1.95; in assay [9], 2.27; in assay [10], 2.92; in the assay with Albumin (Bos taurus), 0.955; in assay [12] it was 0.367; in [13], 0.156. Besides, the composite z-score is 0.379 in assay [14]; 2.74 in [15]; 1.13 in assay [16]; 1.3 in the assay with Sam68 (KHDRBS1); -0.553 in [17]; 1.18 in assay [18]. Moreover, the z-score in assay [2] was -2.53. In addition, the composite Z-score in assay [11] was -0.128 (inactive).
